Results filed as inconclusive are left out. Where a structure was tested more than once in an assay, its records may differ in their call. Calls of active or inactive are those of the source. How the source made its calls: active means hit-call score of the fitted dose curve at least 0.9, where 1 is the maximum; inconclusive means response in the unintended direction; inactive means score below 0.9.

In PubChem BioAssay (EPA / NIEHS) one finds AC50 and outcome data, which are given here for 20 compounds.

rat Neurokinin-3 Receptor (NK3), Tacr3 (gene 24808), sequence (P16177 whole entry, looked up): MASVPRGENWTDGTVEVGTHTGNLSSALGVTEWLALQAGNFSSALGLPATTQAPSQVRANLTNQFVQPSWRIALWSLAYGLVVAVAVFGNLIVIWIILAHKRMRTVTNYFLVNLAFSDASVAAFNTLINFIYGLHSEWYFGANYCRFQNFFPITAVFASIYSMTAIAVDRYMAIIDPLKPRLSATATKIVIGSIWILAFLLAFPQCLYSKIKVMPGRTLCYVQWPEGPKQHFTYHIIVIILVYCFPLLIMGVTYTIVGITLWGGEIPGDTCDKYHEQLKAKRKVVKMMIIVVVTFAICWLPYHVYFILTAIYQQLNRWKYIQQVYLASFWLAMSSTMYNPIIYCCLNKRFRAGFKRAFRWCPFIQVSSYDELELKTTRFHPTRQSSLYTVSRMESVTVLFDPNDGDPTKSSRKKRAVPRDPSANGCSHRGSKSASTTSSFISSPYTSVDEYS
rat Somatostatin Receptor (SST), Sstr1 (gene 25033), sequence (P28646 whole entry, looked up): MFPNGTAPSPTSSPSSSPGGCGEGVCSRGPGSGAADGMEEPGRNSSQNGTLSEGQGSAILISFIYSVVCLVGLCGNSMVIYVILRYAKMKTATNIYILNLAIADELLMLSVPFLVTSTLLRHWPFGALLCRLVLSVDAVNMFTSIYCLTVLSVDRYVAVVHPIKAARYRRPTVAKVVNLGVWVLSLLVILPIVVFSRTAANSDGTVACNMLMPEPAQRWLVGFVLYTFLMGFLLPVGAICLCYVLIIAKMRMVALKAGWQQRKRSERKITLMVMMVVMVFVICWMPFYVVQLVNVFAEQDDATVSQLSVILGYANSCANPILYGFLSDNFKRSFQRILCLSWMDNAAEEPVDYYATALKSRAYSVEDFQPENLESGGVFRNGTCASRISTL
Adra2b (gene 24174), sequence (P19328 whole entry, looked up): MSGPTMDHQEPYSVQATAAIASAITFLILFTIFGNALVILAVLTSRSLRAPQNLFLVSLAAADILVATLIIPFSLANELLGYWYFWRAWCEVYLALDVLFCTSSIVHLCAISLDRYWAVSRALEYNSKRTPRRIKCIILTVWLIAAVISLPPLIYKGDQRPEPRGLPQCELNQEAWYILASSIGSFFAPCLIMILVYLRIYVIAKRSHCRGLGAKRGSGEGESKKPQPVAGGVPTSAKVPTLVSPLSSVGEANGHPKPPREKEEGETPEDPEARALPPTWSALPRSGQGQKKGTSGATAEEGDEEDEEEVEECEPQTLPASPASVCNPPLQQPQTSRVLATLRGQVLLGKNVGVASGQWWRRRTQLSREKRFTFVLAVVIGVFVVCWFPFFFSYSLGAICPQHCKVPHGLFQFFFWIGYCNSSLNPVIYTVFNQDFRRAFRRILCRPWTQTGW
rat Neurokinin-1 Receptor (NK1), Tacr1 (gene 24807), sequence (P14600 whole entry, looked up): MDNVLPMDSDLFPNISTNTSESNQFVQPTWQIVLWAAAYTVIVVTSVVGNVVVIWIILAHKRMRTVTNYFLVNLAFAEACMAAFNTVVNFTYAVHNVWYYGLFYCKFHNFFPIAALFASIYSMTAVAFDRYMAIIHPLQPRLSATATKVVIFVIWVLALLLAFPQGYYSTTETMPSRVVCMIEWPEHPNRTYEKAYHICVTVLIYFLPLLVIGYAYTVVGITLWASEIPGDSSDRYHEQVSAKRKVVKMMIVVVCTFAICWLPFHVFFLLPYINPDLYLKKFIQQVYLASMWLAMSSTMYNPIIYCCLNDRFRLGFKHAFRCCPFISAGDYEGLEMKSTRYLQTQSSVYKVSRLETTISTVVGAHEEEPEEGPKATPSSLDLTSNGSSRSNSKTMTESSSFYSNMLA

The first test concerns the target Adra2b (gene 24174) (UniProt P19328). Nature of the test: NVS_GPCR_rmAdra2B: NovaScreen (NVS) G Protein-Coupled Receptor Assay for hybird cells Adrenergic, Alpha 2B Receptor (Adra2B) (AID 2283306). The gist of the method:
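Radioligand filter-binding assay on membrane proteins from neuroglioma/blastoma hybrid cells (rodent), 1 h after dosing; scintillation counting, loss of signal vs DMSO. Primary screen in duplicate at 25 uM, actives then run in concentration series.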
Usually AC50 stands for the midpoint of the concentration-response curve, whichever way the signal moves. `CC1COC(Cn2cncn2)(c2ccc(Oc3ccc(Cl)cc3)cc2Cl)O1` (stereo not drawn): the AC50 is 4.59 µM (active).
On the same count and under the same terms, the result for `Cc1ccc(-c2c(Cl)nc(C#N)n2S(=O)(=O)N(C)C)cc1` reads 4.08 µM (active); that for `O=C(Nc1ccccc1)Nc1ccnc(Cl)c1`, 8.91 µM (active).
Still for that read-out and setting: the value for `CCON=C(CC)C1=C(O)CC(c2c(C)cc(C)cc2C)CC1=O` (stereo not drawn) was 2.7 µM (active).

The target of the next test is rat Neurotensin Receptor (NTS), Ntsr1 (gene 366274) (UniProt P20789). Nature of the test: NVS_GPCR_rNTS: NovaScreen (NVS) G Protein-Coupled Receptor Assay for rat Neurotensin Receptor (NTS) (AID 2283308). The method, then: (§1) NVS_GPCR_rNTS is a biochemical, single-readout assay that uses extracted gene-proteins from Rat forebrain membranes in a tissue-based cell-free assay. Measurements were taken 1 hour after chemical dosing in a 48-well plate.NVS_GPCR_rNTS is one of one assay component(s) measured or calculated from the NVS_GPCR_rNTS assay. It is designed to make measurements of radioligand binding, a form of binding reporter, as detected with scintillation counting signals by Filter-based radiodetection technology.Data from the assay component NVS_GPCR_rNTS was analyzed into 1 assay endpoint. This assay endpoint, NVS_GPCR_rNTS, was analyzed in the positive analysis fitting direction relative to DMSO as the negative control and baseline of activity. Using a type of binding reporter, loss-of-signal activity can be used to understand changes in the binding as they relate to the gene Ntsr1. Furthermore, this assay endpoint can be referred to as a primary readout, because the performed assay has only produced 1 assay endpoint. To generalize the intended target to other relatable targets, this assay endpoint is annotated to the gpcr intended target family, where the subfamily is rhodopsin-like receptor.
rat Neurotensin Receptor (NTS), Ntsr1 (gene 366274), sequence (P20789 whole entry, looked up): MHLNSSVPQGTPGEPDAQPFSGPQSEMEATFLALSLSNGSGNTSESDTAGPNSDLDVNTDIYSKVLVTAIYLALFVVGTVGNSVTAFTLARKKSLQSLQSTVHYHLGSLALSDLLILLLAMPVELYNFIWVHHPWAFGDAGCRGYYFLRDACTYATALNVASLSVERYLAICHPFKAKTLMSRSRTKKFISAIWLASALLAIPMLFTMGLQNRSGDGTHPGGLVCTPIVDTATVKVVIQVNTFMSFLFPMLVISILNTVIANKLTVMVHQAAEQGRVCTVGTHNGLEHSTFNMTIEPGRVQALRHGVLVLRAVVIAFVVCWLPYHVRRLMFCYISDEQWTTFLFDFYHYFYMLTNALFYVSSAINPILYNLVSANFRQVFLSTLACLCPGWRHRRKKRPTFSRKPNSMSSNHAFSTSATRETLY
(§2) Binding assays used specific radioligands (tritiated, iodinated) with non-radioactive competitive displacement ligands in agonist or antagonist protocols (as indicated) and various reference compounds and inhibitors to titrate specific binding to receptors and transporters. Most enzyme assays (CYPs, kinases, phosphatases, proteases, HDACs) used recombinant protein and specific substrates (fluorescence mostly, some colorimetric and radioactive) and inhibitors, followed by a biochemical separation of substrate and product. All assays for the biochemical HTS were initially run in duplicate at a single concentration (10 uM for CYP450 assays and 25 uM for all others). Assay-chemical combinations meeting a pre-defined threshold (e.g., 30% inhibition and other criteria defined below) were then run in singleton concentration-response format with maximum concentration of 20 uM for CYPs and 50 uM for all others. Each assay was run with positive and negative controls, and concurrent controls on every plate. The follow-up (secondary) screen tested active chemical-pairs in concentration series, as well as a few additional assays not tested in the primary screen, some selected negative inactives, and several cases re-run in the concentration series for confirmatory purposes.
Take `COC(=O)C(C)Oc1ccc(Oc2ccc(Cl)cc2Cl)cc1` (stereo not drawn): the compound was classed as inactive.
Same read-out and setting: the value for `Cc1c(F)c(F)c(COC(=O)C2C(/C=C(\Cl)C(F)(F)F)C2(C)C)c(F)c1F` (stereo not drawn) was “inactive”.
On the same count and under the same terms, the value for `COc1nc(C)nc(NC(=O)NS(=O)(=O)c2ccccc2Cl)n1` was “inactive”; that for `CNC(=S)S` was “inactive”; that for `CCNc1nc(Cl)nc(NC(C)C)n1` was “inactive”.

Another test has as its target rat Neurokinin-1 Receptor (NK1), Tacr1 (gene 24807) (UniProt P14600). Description: NVS_GPCR_rNK1: NovaScreen (NVS) G Protein-Coupled Receptor Assay for rat Neurokinin-1 Receptor (NK1) (AID 2283309). The gist of the method:
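Rat submaxillary gland membranes; radioligand displacement read by filter-based scintillation counting after 1 h. Primary screen in duplicate at 25 uM; actives retested in concentration series; loss of binding fitted versus DMSO.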
For `COc1ccc(C(c2ccc(OC)cc2)C(Cl)(Cl)Cl)cc1`, the result was inactive.
Same read-out and setting: the result for `COC(=O)C(C)Oc1ccc(Oc2ccc(Cl)cc2Cl)cc1` (stereo not drawn) reads “inactive”; that for `CO/C=C(/C(=O)OC)c1ccccc1Oc1cc(Oc2ccccc2C#N)ncn1`, “inactive”; that for `CC1COC(Cn2cncn2)(c2ccc(Oc3ccc(Cl)cc3)cc2Cl)O1` (stereo not drawn), “inactive”.
On to `C=CCC1=C(C)[C@@H](OC(=O)[C@@H]2[C@@H](C=C(C)C)C2(C)C)CC1=O`, for which the AC50 was 39.1 µM (active).
With `COc1nc(C)nc(NC(=O)NS(=O)(=O)c2ccccc2CCC(F)(F)F)n1`, the compound was called inactive.

For a further test, the target named is rat Neurokinin-3 Receptor (NK3), Tacr3 (gene 24808) (UniProt P16177). Nature of the test: NVS_GPCR_rNK3: NovaScreen (NVS) G Protein-Coupled Receptor Assay for rat Neurokinin-3 Receptor (NK3) (AID 2283310). The method, then:
as §1, with “NVS_GPCR_rNK3” for “NVS_GPCR_rNTS”, “cortical” for “forebrain”, “2 hours” for “1 hour”, “plate.NVS_GPCR_rNK3” for “plate.NVS_GPCR_rNTS”, “NVS_GPCR_rNK3,” for “NVS_GPCR_rNTS,”, “Tacr3.” for “Ntsr1.”
Binding assays used specific radioligands (tritiated, iodinated) with non-radioactive competitive displacement ligands in agonist or antagonist protocols (as indicated) and various reference compounds and inhibitors to titrate specific binding to receptors and transporters. Most enzyme assays (CYPs, kinases, phosphatases, proteases, HDACs) used recombinant protein and specific substrates (fluorescence mostly, some colorimetric and radioactive) and inhibitors, followed by a biochemical separation of substrate and product. All assays for the biochemical HTS were initially run in duplicate at a single concentration (10 uM for CYP450 assays and 25 uM for all others). […]
`CS/C(C)=N/OC(=O)N(C)SN(C)C(=O)O/N=C(\C)SC`: the AC50 is 2.97 µM (active).
As to `C=CCC1=C(C)C(OC(=O)C2C(C=C(C)C)C2(C)C)CC1=O` (stereo not drawn), the compound was classed as inactive.
On the same count and under the same terms, the value for `CNC(=S)S` was “inactive”.

For another test, the target named is rat Opioid Receptor, Non-selective Sodium (Na+) Binding, Oprm1 (gene 25601) (UniProt P33535). Nature of the test: NVS_GPCR_rOpiate_NonSelectiveNa: NovaScreen (NVS) G Protein-Coupled Receptor Assay for rat Opioid Receptor, Non-selective Sodium (Na+) Binding (AID 2283311). An outline of the steps: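 Rat forebrain membranes, radioligand displacement with filter scintillation counting, 1.5 h incubation. Screened in duplicate at 25 µM; hits then run in concentration-response up to 50 µM; loss of binding fitted versus DMSO.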
rat Opioid Receptor, Non-selective Sodium (Na+) Binding, Oprm1 (gene 25601), sequence (P33535 whole entry, looked up): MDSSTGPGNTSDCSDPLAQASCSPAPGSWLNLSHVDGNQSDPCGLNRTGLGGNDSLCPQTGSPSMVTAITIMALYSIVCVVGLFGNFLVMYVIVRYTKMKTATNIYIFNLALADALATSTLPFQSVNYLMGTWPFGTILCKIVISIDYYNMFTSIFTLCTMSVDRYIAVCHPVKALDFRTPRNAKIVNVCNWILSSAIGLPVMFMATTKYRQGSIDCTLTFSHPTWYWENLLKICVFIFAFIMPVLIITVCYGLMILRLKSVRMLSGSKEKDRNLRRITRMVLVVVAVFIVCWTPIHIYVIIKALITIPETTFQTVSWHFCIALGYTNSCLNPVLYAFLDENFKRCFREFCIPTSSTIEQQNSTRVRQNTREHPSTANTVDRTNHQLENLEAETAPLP
Regarding `COC(=O)C=C(C)OP(=O)(OC)OC`, the call was inactive.
In the case of `CCCC1COC(Cn2cncn2)(c2ccc(Cl)cc2Cl)O1` (stereo not drawn), the AC50 is 25 µM (active).
With `CO/C=C(/C(=O)OC)c1ccccc1Oc1cc(Oc2ccccc2C#N)ncn1`, the AC50 is 12.6 µM (active) and the compound was classed as inactive.
Take `COP(=S)(OC)Oc1nc(Cl)c(Cl)cc1Cl`: the call was inactive.
On the same count and under the same terms, the value for `COc1nc(C)nc(NC(=O)NS(=O)(=O)c2ccccc2CCC(F)(F)F)n1` was “inactive”.

The next test concerns the target rat Somatostatin Receptor (SST), Sstr1 (gene 25033) (UniProt P28646). Description: NVS_GPCR_rSST: NovaScreen (NVS) G Protein-Coupled Receptor Assay for rat Somatostatin Receptor (SST) (AID 2283314). The method, then:
as §1, with “NVS_GPCR_rSST” for “NVS_GPCR_rNTS”, “96-well plate.NVS_GPCR_rSST” for “48-well plate.NVS_GPCR_rNTS”, “NVS_GPCR_rSST,” for “NVS_GPCR_rNTS,”, “Sstr1.” for “Ntsr1.”
as §2
On to `CS/C(C)=N/OC(=O)N(C)SN(C)C(=O)O/N=C(\C)SC`, for which the AC50 is 17.2 µM (active).
On to `CN(C)C(=S)SSC(=S)N(C)C`, for which the result was inactive.
The same measure, in the same setting: the result for `COP(=S)(OC)Oc1nc(Cl)c(Cl)cc1Cl` reads “inactive”; that for `CCOC(=O)CC(SP(=S)(OC)OC)C(=O)OCC` (stereo not drawn), “inactive”.
